Screen size: about 5,500 compounds; about 2,000 (36%) were called active. Roughly 18% stayed inconclusive and do not appear here. Rule as the data show it: active = normalized growth mostly below about 0.91 (no sharp cut-off); inconclusive = no clear call, values can overlap the other calls; inactive = mostly above about 0.92. The list shows a part of the results.
Assay: chemical genetic growth profiling, strain panel (AID 1159580);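 also: tested at 20 µM; growth read once vehicle control cultures reached saturation at 30 °C; 1 = growth at the plate median or of vehicle wells; lower values mean less growth of the strain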
Details: S. cerevisiae deletion strains, growth OD

Measured: normalized growth

CC12CCCCC1(Br)[N+](=O)N2[O-] (stereo unspecified)
inactive: locus YAL021C, strain ccr4, stronger effect = lower value 0.951 | locus YAL030W, strain snc1, stronger effect = lower value 0.997 | locus YBL061C, strain skt5, stronger effect = lower value 0.978 | locus YBR009C, strain hhf1, stronger effect = lower value 0.939 | locus YBR023C, strain chs3, stronger effect = lower value 0.976 | locus YBR171W, strain sec66, stronger effect = lower value 0.964 | locus YBR231C, strain swc5, stronger effect = lower value 0.992 | locus YBR279W, strain paf1, stronger effect = lower value 0.972 | locus YCL011C, strain gbp2, stronger effect = lower value 0.943 | locus YCL016C, strain dcc1, stronger effect = lower value 0.951 | locus YCL069W, strain vba3, stronger effect = lower value 0.986 | locus YCR088W, strain abp1, stronger effect = lower value 0.983 | locus YDL005C, strain med2, stronger effect = lower value 0.969 | locus YDL040C, strain nat1, stronger effect = lower value 0.991 | locus YDR001C, strain nth1, stronger effect = lower value 1.01 | locus YDR069C, strain doa4, stronger effect = lower value 0.91 | locus YDR137W, strain rgp1, stronger effect = lower value 0.857 | locus YDR159W, strain sac3, stronger effect = lower value 0.995 | locus YDR195W, strain ref2 1.01 | locus YDR297W, strain sur2, stronger effect = lower value 1 | locus YDR334W, strain swr1, stronger effect = lower value 0.984 | locus YDR335W, strain msn5, stronger effect = lower value 0.974 | locus YDR392W, strain spt3, stronger effect = lower value 0.948 | locus YEL003W, strain gim4, stronger effect = lower value 0.994 | locus YEL037C, strain rad23, stronger effect = lower value 0.998 | locus YEL061C, strain CIN8 (second series), stronger effect = lower value 0.993 | locus YER015W, strain faa2, stronger effect = lower value 0.993 | locus YER016W, strain bim1, stronger effect = lower value 0.999 | locus YER111C, strain swi4, stronger effect = lower value 0.967 | locus YFR010W, strain ubp6, stronger effect = lower value 0.922 | locus YGL167C, strain pmr1, stronger effect = lower value 0.993 | locus YGL173C, strain kem1, stronger effect = lower value 0.953 | locus YGL227W, strain vid30, stronger effect = lower value 0.992 | locus YGL240W, strain doc1, stronger effect = lower value 0.992 | locus YGL253W, strain hxk2, stronger effect = lower value 0.989 | locus YHR013C, strain ard1, stronger effect = lower value 0.919 | locus YHR027C, strain rpn1, stronger effect = lower value 0.966 | locus YHR142W, strain chs7, stronger effect = lower value 0.942 | locus YJL092W, strain hpr5, stronger effect = lower value 0.989 | locus YJL095W, strain BCK1 (second series), stronger effect = lower value 0.993 | locus YJL115W, strain asf1, stronger effect = lower value 0.987 | locus YJL129C, strain trk1, stronger effect = lower value 0.997 | locus YJL154C, strain vps35, stronger effect = lower value 0.997 | locus YJL164C, strain tpk1, stronger effect = lower value 0.951 | locus YJL166W, strain qcr8, stronger effect = lower value 0.961 | locus YJL187C, strain SWE1, stronger effect = lower value 0.986 | locus YKL160W, strain elf1, stronger effect = lower value 0.944 | locus YKR026C, strain gcn3, stronger effect = lower value 0.985 | locus YKR091W, strain srl3, stronger effect = lower value 0.989 | locus YLL001W, strain dnm1, stronger effect = lower value 0.967 | locus YLL026W, stronger effect = lower value 0.991 | locus YLL041C, strain sdh2, stronger effect = lower value 0.999 | locus YLR027C, strain aat2, stronger effect = lower value 0.954 | locus YLR221C, strain rsa3, stronger effect = lower value 0.927 | locus YLR258W, strain gsy2, stronger effect = lower value 0.967 | locus YLR320W, strain mms22, stronger effect = lower value 0.954 | locus YLR342W, strain FKS1, stronger effect = lower value 0.946 | locus YLR357W, strain rsc2, stronger effect = lower value 0.914 | locus YLR370C, strain arc18, stronger effect = lower value 0.966 | locus YLR384C, strain iki3, stronger effect = lower value 0.984 | locus YML120C, strain ndi1, stronger effect = lower value 1 | locus YMR058W, strain fet3, stronger effect = lower value 0.951 | locus YMR125W, strain sto1, stronger effect = lower value 1.02 | locus YMR129W, stronger effect = lower value 0.98 | locus YMR205C, strain PFK2, stronger effect = lower value 0.995 | locus YMR231W, strain pep5, stronger effect = lower value 0.997 | locus YNL071W, strain lat1, stronger effect = lower value 0.946 | locus YNL209W, strain ssb2, stronger effect = lower value 0.963 | locus YNL248C, strain rpa49, stronger effect = lower value 0.954 | locus YNL322C, strain KRE1 (second series), stronger effect = lower value 0.979 | locus YNR049C, strain mso1, stronger effect = lower value 0.999 | locus YOR001W, strain rrp6, stronger effect = lower value 0.958 | locus YOR070C, strain gyp1, stronger effect = lower value 0.994 | locus YOR080W, strain dia2, stronger effect = lower value 1 | locus YOR083W, strain WHI5, stronger effect = lower value 0.895 | locus YOR106W, strain vam3, stronger effect = lower value 0.884 | locus YOR265W, strain rbl2, stronger effect = lower value 0.991 | locus YOR270C, strain vph1, stronger effect = lower value 0.81 | locus YOR290C, strain snf2, stronger effect = lower value 0.976 | locus YPL051W, strain arl3, stronger effect = lower value 0.936 | locus YPL078C, strain atp4, stronger effect = lower value 0.967 | locus YPL106C, strain sse1, stronger effect = lower value 0.941 | locus YPL240C, strain hsp82, stronger effect = lower value 0.978
active: locus YAL026C, strain drs2, stronger effect = lower value 0.899 | locus YER155C, strain BEM2 (second series), stronger effect = lower value 0.853 | locus YLR262C, strain YPT6 (second series), stronger effect = lower value 0.815
